Bioassay records (PubChem BioAssay)
tim10-1 inh: tim10-1 yeast growth inhibition; S. cerevisiae tim10-1 ts strain growth, BacTiter-Glo, 24 h; inhibition, % at 20 µM; 330,000 compounds, 2.2% hits; AID 463190;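 active = inhibition of at least 40%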;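 also: mutant grown at 25 °C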
NLRP3 yeast inh: NALP3 inhibition in yeast | Yeast reconstituted NLRP3/ASC/caspase-1, beta-gal luminescence, 24 h | inhibition, % at 10 µM | 330,000 compounds, 0.39% hits | AID 2825;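 active = inhibition of 50% or more; inactive = inhibition below 50%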
NALP1 yeast inh: inhibitors of NALP1 inflammasome in yeast. S. cerevisiae NALP1/ASC/caspase-1 growth, X-gal OD620, 72 h. inhibition, % at 10 µM. 280,000 compounds, 0.61% hits. AID 2071; in the data active = inhibition mostly above about 24%, no sharp cut-off; inactive = mostly below about 32%
SKKanGAS inh: SKKanGAS growth inhibition. S. pyogenes SKKanGAS, kanamycin growth, BacTiter-Glo, 6 h. inhibition, % at 7.5 µM. 300,000 compounds, 1.3% hits;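 active = mean replicate score, as percent of positive control median, at least 50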;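 also: strain carries kanamycin resistance gene driven by streptokinase promoter and grows in 40 µg/ml kanamycin; loss of luminescence reflects streptokinase promoter inhibition or plain growth inhibition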
tim23-1 inh: inhibits growth of tim23-1 mutant yeast; inhibition, % at 20 µM; S. cerevisiae tim23-1 growth, BacTiter-Glo luminescence, 24 h; 330,000 compounds, 1.3% hits; AID 463212;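 active = growth inhibition of the mutant yeast at or above 50%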;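 also: temperature-sensitive mutant grown at 25 °C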
TIM10 inh: growth inhibitors of TIM10 yeast strain; S. cerevisiae TIM10 strain growth, BacTiter-Glo luminescence, 24 h; inhibition, % at 10 µM; 330,000 compounds, 1.4% hits;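 active = inhibition of 40% or more at the single tested concentration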;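 also: wild-type TIM10 isogenic control strain grown at permissive 25 °C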
NALP3 confirm: NALP3 inhibition confirmation in yeast; 1,300 compounds, 81% hits; inhibition, % at 10 µM; AID 435006; shares compounds with NLRP3 yeast inh; yeast expressing human NALP3, luminescence; in the data active = inhibition above about 48%
Casp1-ASC yeast: active in yeast caspase-1-ASC counter-screen for NALP3 inhibitors; inhibition, % at 10 µM; yeast expressing Caspase-1-ASC, luminescence counter screen; AID 488784; shares compounds with NLRP3 yeast inh; 1,000 compounds, 66% hits
NALP3 retest: retest-confirmed inhibitor of NALP3 in yeast; shares compounds with NLRP3 yeast inh; yeast expressing human NALP3, luminescence read-out; inhibition, % at 10 µM; 1,000 compounds, 53% hits; AID 488794
Each line names hits and unclear results; the compound was inactive in the other large screens (follow-up assays come after a bar, where shown). In the library only some 4.9% were active in any assay of this set; here they are far more common. Rule as the data show it, unless noted: active = inhibition above about 50%; inactive = the rest.

CCc1noc(C)c1C(=O)Nc1nc2ccc(F)cc2s1	NLRP3 yeast inh 68 (no result: NALP1 yeast inh) | NALP3 confirm 78 | Casp1-ASC yeast 75 | NALP3 retest 66
Nc1nc2ccccc2cc1-c1cccs1	NLRP3 yeast inh 51 | NALP3 confirm 69 | Casp1-ASC yeast 59 | NALP3 retest 63
O=C(CN1CCCC(O)C1)N1c2ccccc2Sc2ccc(C(F)(F)F)cc21 (stereo unspecified)	none
O=C(Nc1cc(Cl)ccc1-n1cncn1)c1ccc([N+](=O)[O-])s1	NLRP3 yeast inh 82, NALP1 yeast inh 45 | NALP3 confirm 91
COc1cccc2cc(C(=O)c3ccccc3)oc12	NLRP3 yeast inh 50 | NALP3 confirm inactive
CC(C)c1onc(C(=O)NCCc2ccccc2)c1[N+](=O)[O-]	none
O=C(NCc1nnnn1-c1ccc(F)c(F)c1)c1ccc(S(=O)(=O)N2CCOCC2)cc1	none (no result: NALP1 yeast inh)
Fc1ccccc1-n1cc(-c2ccccc2)[nH]c1=S	none
c1ccc2nc(-c3nc4ccccc4[nH]3)ccc2c1	NLRP3 yeast inh 53 | NALP3 confirm 67 | Casp1-ASC yeast inactive | NALP3 retest inactive
O=C(Nc1nnc(-c2ccccc2)o1)C1CCCN1S(=O)(=O)c1cccs1 (stereo unspecified)	none (no result: NALP1 yeast inh)
CCc1sc(C(=O)Nc2nc(C)cs2)cc1C	NLRP3 yeast inh 56 | NALP3 confirm 72 | Casp1-ASC yeast 66 | NALP3 retest 54
CCCCc1ccc(-c2nc(N)n[nH]2)cc1	NLRP3 yeast inh 54 | NALP3 confirm 78 | Casp1-ASC yeast 95 | NALP3 retest 85
Cc1c(NC(=O)/C(C#N)=C/c2ccc(-c3cc(Cl)ccc3Cl)o2)c(=O)n(-c2ccccc2)n1C	none
CCCCOc1ccc(C(=O)Oc2ccc(C)nc2)cc1	NLRP3 yeast inh 80 | NALP3 confirm 87 | Casp1-ASC yeast 92 | NALP3 retest 84
Brc1ccc2c(c1)CN1CCCC1=N2	NLRP3 yeast inh 63 | NALP3 confirm 80 | Casp1-ASC yeast 53 | NALP3 retest 51
CN(C(=O)COC(=O)c1ccccc1C(=O)N(C)c1ccccc1)c1ccccc1	none
CCc1noc(C)c1C(=O)Nc1nc2c(C)cc(C)cc2s1	NLRP3 yeast inh 72 (no result: NALP1 yeast inh) | NALP3 confirm 77 | Casp1-ASC yeast 75 | NALP3 retest 61
CCCCOC(=O)Nc1nnc(CCc2ccccc2)s1	NLRP3 yeast inh 52 | NALP3 confirm inactive
CC(C)NC(=O)[C@]1(C)CCC[C@@]2(C)C3CC[C@@]4(C)C[C@]3(CCC21)CC4=O (stereo partly specified)	NLRP3 yeast inh 59 (no result: NALP1 yeast inh, SKKanGAS inh) | NALP3 confirm inactive | Casp1-ASC yeast 53 | NALP3 retest 53
CCC1CCCCN1C(=O)CSc1nnc(-c2ccc3c(c2)OCCO3)o1 (stereo unspecified)	none
CCOc1ccc(Nc2nnc(Cc3ccc(OC)cc3)c(=O)[nH]2)cc1	none
Cc1cc2nc(N3C(=O)CNC3=S)sc2cc1C	NLRP3 yeast inh 69, SKKanGAS inh 85 | NALP3 confirm 82
Cc1nn2c(CN(C(=O)COc3ccccc3)c3ccccc3)nnc2c2ccccc12	none
Cc1cc2c3c([nH]c2cc1S(=O)(=O)NCc1ccc(CN2CCCCCC2)o1)CCCC3=O	none
Cn1cc(C(=O)Nc2ccc(Cl)cc2)c(C(F)(F)F)n1	none
CC1CCCN(CCOc2cccc(Oc3ccccc3)c2)C1 (stereo unspecified)	NLRP3 yeast inh 50 | NALP3 confirm 56 | Casp1-ASC yeast inactive | NALP3 retest inactive
Cc1ccc(SCCNC(=S)Nc2cc(C)cc(C)c2)cc1	NLRP3 yeast inh 55 | NALP3 confirm 61 | Casp1-ASC yeast 50 | NALP3 retest inactive
CC(C)CCNC(=O)c1ccc(-c2ccccc2)cc1	NLRP3 yeast inh 52 | NALP3 confirm 61 | Casp1-ASC yeast inactive | NALP3 retest inactive
NNC(=O)c1cn2ccccc2n1	none
CCOC(=O)C1=C(N)Oc2ccc3ccccc3c2C1c1ccc(O)cc1 (stereo unspecified)	SKKanGAS inh inconclusive
O=C(CSc1cn[nH]n1)Nc1nc2ccccc2s1	none
Cc1ccc(C(=O)NCC2(c3ccccc3)CCCC2)cc1	none
CCCC(=O)c1ccc(N2CCCC2)c(F)c1	NLRP3 yeast inh 55 | NALP3 confirm inactive
